E-sel TNF inh: TNF alpha driven E-selectin expression inhibition | HUVEC TNFa-induced E-selectin immunofluorescence, high content | inhibition, % at 2 µM | actives 0.71% (n = 120,000) | AID 1246;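 active = inhibition above the batch mean plus 3 SD, and confirmed as a hit on visual image review, cut at about 43% in these data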;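 note: 0% = TNF-stimulated DMSO wells and 100% = unstimulated control wells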
MRP resist rev: reverses drug resistance mediated by MRP | H69AR cells + 2 uM doxorubicin, CellTiter-Glo, 72 h | differential viability (reversal), % at 10 µM | actives 0.04% (n = 85,000) | AID 602;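 active = viability drop by adding the cancer drug above about 55%, with treated viability meeting a 40% cutoff, limit read from the data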;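 note: viability without doxorubicin minus viability with 2 µM doxorubicin for each compound; larger differential means the compound sensitizes cells more to doxorubicin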
cytoskel mod: modifiers of cytoskeleton assembly; inhibition, % at 2 µM; actives 0.18% (n = 91,000); HUVEC TNFa F-actin phalloidin imaging, high content;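 active = inhibition above the batch mean plus 3 SD and confirmed as a hit by visual image inspection, cut at about 30% in these data, passing the limit was not always enough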
VCAM1 TNFa inh: reduces TNF alpha induced VCAM1 expression in HUVEC. inhibition, % at 2 µM. HUVEC TNFa-induced VCAM-1 immunofluorescence, high-content imaging. actives 0.48% (n = 95,000). AID 802;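 active = inhibition above the batch mean plus 3 SD, with images confirmed as a hit by eye, cut at about 37% in these data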;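 note: 0% = TNF-stimulated DMSO wells and 100% = unstimulated control wells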
MRP-1 activ: MRP-1 activation | H69AR cells + doxorubicin, viability rescue, CellTiter-Glo | viability increase, % at 10 µM | actives 0.61% (n = 140,000);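 active = viability gain under doxorubicin at or above a set limit, the compound median plus 3 SD, cut at about 4.7% in these data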;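 note: MRP-1 overexpressing cells given doxorubicin 25 µM after compound pretreatment; 18-22 h compound pretreatment then 72 h with doxorubicin before readout; 0% = doxorubicin-only wells and 100% = vehicle-treated cells without doxorubicin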
An asterisk follows results filed as active; / = no result shown. Most compounds without a hit are left out; they make up all but 1.5% or so of the library.

SMILES	E-sel TNF inh	MRP resist rev	cytoskel mod	VCAM1 TNFa inh	MRP-1 activ
COc1ccc(F)cc1S(=O)(=O)N1CC(C)CC(C)C1 (stereo not given)	31	10	/	7	-3
CCC(Sc1nccn1C)C(=O)Nc1nnc(C)s1 (stereo not given)	0	1	-2	-1	7.3*
CCOC(=O)CCCCC(=O)c1[nH]c(=O)[nH]c1CSCCO	8	7	/	-6	-1
O=C1CC(N2CCN(c3nc4ccccc4s3)CC2)C(=O)N1c1ccc(F)cc1 (stereo not given)	8	-1	10	-11	4.9*
Cc1nc2cc(-c3ccc(Cl)cc3)nn2c(C)c1CCC(=O)NC(C)c1ccc2c(c1)OCCO2 (stereo not given)	-24	/	/	/	5.5*
Cn1c(=O)[nH]c(=O)c2c1nc(SCC(=O)Nc1ccccc1)n2Cc1ccccc1	0	4	-8	15	-3
CCOC(=O)Cc1csc(NC(=O)CC(C)(C)C)n1	-19	8	21	3	-3
Cc1ccc(CNC(=O)C2CCN(S(=O)(=O)c3c(C)noc3/C=C/c3ccco3)CC2)cc1	57*	0	-14	-14	2
C/C(=N\NC(=O)CCc1c[nH]c2ccccc12)c1cccc([N+](=O)[O-])c1	/	/	/	/	7.9*
CCc1ccc(N(CC(=O)NCc2ccc(F)cc2)C(=O)c2csnn2)cc1	-4	/	/	/	/
CCOc1ccccc1/C=N/Nc1ccccc1[N+](=O)[O-]	4	/	-7	59*	-2
Cc1[nH]c2ccccc2c1SCC(=O)N1CCCCCC1	-14	/	/	/	/
CNC(=O)C1CC(=O)N/C(=N/N=C(\C)c2cccs2)S1 (stereo not given)	-9	-9	-2	-3	-3
CCN1CCc2c(OCC(=O)N3CCCCC3)cccc2C1=O	28	/	/	/	/
CN1CCN(C(=O)c2ccc(Oc3ccc([N+](=O)[O-])cc3)cc2)CC1	31	/	/	/	/
COc1ccc(CCNC(=O)CSCc2ccc(Cl)cc2)cc1OC	-11	/	/	/	5.0*
Oc1ccc2ccccc2c1C=Nc1ccccc1-c1nc2ccccc2[nH]1	-1	/	12	-9	-2
Nc1c(C(=O)NC2CCCC2)c2nc3ccccc3nc2n1N	/	7	47*	9	-5
COc1ccc(OC)c(C(c2nnnn2CC2CCCO2)N2CCN(C)CC2)c1 (stereo not given)	-8	-1	22	11	-2
O=C(Nc1ccccc1Br)C1CC(=O)N(c2ccc3c4c(cccc24)CC3)C1 (stereo not given)	/	/	/	/	-3
COc1ccc(S(=O)(=O)N(C)CC(=O)NC2CCCCC2)cc1Cl	-4	2	7	-11	-2
O=c1cc(-c2ccc(C3CCCCC3)cc2)[nH][nH]1	30	/	/	/	/
O=C1c2cccc3cccc(c23)C(=O)N1c1ccncc1	1	-11	12	-26	5.7*
CCSc1nnc(-c2cccs2)o1	100*	/	-30	45	-1
Cc1cccc(C)c1NC(=O)CN(C)C(=O)/C=C/c1cccs1	93*	/	/	/	-1
SMILES	E-sel TNF inh	MRP resist rev	cytoskel mod	VCAM1 TNFa inh	MRP-1 activ
C=CCn1c(N2CCCC2)nc2c1c(=O)[nH]c(=O)n2C	22	13	7	41*	-1
CCC1=NC(c2ccccc2Cl)N(O)C1(C)C (stereo not given)	10	-28	-9	59*	0
O=C(COC(=O)Cn1nnc2ccccc21)Nc1ccccc1Br	/	/	/	/	2
COC(=O)c1ccccc1NC(=O)N1CCN(C(=O)c2ccco2)CC1	/	1	/	/	-2
N/C(=N\OC(=O)CCC1CCCC1)c1ccccn1	3	/	/	/	0
Cc1cc(SCC(=O)c2cccs2)nc2ccccc12	75*	/	/	/	-4
O=C(NCCC1=CCCCC1)c1ccc(=O)oc1	-8	-24	-10	15	-1
COc1ccc(CCNC(=O)CSCc2ccc(C)cc2)cc1OC	1	/	-14	3	/
COCCN(CC(=O)NC1CCCCC1)C(=O)/C=C/C(=O)c1ccc(OC)cc1O	89*	/	/	/	/
O=C(CSc1ncccn1)NCc1ccccc1Cl	60*	/	13	13	0
Cc1occc1-c1nnc(SCC(=O)Nc2nc3ccccc3s2)o1	17	-15	-13	9	1
CCN1C(=O)c2cccc3c(S(=O)(=O)NCc4ccccn4)ccc1c23	14	7	31*	-5	-2
CC(=O)N1CCN(c2ccc(NC(=O)c3ccc(C)cc3)cc2)CC1	15	-26	-2	13	-2
COc1cccc(/C=C/C(=O)Nc2ccc(OC)nc2)c1	/	/	/	/	-1
COC(=O)c1ccc(Cn2cnc3c(sc4nc(N5CCOCC5)c5c(c43)CCCC5)c2=O)o1	-35	0	/	/	-4
COc1cc(NC(=O)CN2CCC(C)CC2)c(C)cc1[N+](=O)[O-]	83*	/	/	/	0
CCc1n[nH]c2c1C(=O)CC(C)(C)C2	54*	-4	2	6	-1
CCCCOc1ccc(-c2nnn(C(C)C(=O)OCC)n2)cc1 (stereo not given)	66*	4	-98	14	0
O=C1N=C(c2ccccc2)S/C1=C\c1cccs1	16	-12	/	3	6.7*
CCOc1cc(CNc2ccc3c(c2)OCCO3)cc(Br)c1OC	-34	/	39*	43	-4
CCn1c2ccccc2c2nnc(SCC(=O)NC(CC(C)C)C(=O)OC)nc21 (stereo not given)	11	-16	5	1	0
C=CCN(C(=O)CCC(=O)O)C1CC(=O)N(c2ccc(OCCC)cc2)C1=O (stereo not given)	92*	-4	/	/	1
Cc1ccc(C)c(NC(=O)CSc2nnc([C@@H](N)Cc3ccccc3)o2)c1	62*	-3	4	3	0
CCOc1cc(CN2CCCCC2)ccc1OC	6	8	-22	10	0
Cc1cccc(NC(=O)c2ccc(NS(=O)(=O)c3c(C)noc3C)cc2)c1	100*	/	9	4	-2
SMILES	E-sel TNF inh	MRP resist rev	cytoskel mod	VCAM1 TNFa inh	MRP-1 activ
O=C(Nc1ccc(OC(F)(F)F)cc1)c1[nH]ncc1[N+](=O)[O-]	-17	/	/	/	/
COc1ccc(NC2=CC(=O)N(C)C2=O)cc1	-7	/	/	/	-1
CN(C)C1C(=O)c2ccccc2C1=O	/	/	/	/	0
Cc1ccc(NS(=O)(=O)c2cc(OCC(N)=O)c(C)cc2Cl)cc1	30	/	/	/	-2
COc1ccc(C(=O)OCC[N+]2(C)CCOCC2)cc1	5	/	/	/	/
Cc1nccn1-c1ccc(C(F)(F)F)cc1NC=O	3	12	73*	-4	1
COc1ccc(C(=O)CSc2nnc(NC(=O)C3CC(=O)N(c4ccccc4)C3)s2)cc1 (stereo not given)	/	/	/	/	-2
Cc1nnc2n(Cc3ccccc3)c(=O)c3c4c(sc3n12)CN(Cc1ccccc1)CC4	/	25	/	/	/
